Among all 48,000 compounds or so, about 13,000 (27%) showed an effect of 50% or more. Some of the results follow.
test system: Wolbachia pipientis; assay: Anti-Wolbachia Cell-Based Screen; type: functional; parameters: scale not given: in the data most compounds retested in dose-response had high values; conditions: 5 µM

| SMILES | Percent Effect |
| --- | --- |
| Fc1ccc(-c2nnc(CN3CCOC(Cn4cncn4)C3)o2)cc1 (stereo not drawn) | -1.88% |
| CC(C)c1nn(C)c(Cl)c1CNCc1ccc2c(c1)OCCO2.Cl | -6.63% |
| Cc1nc(C2CCCN(C(=O)c3ccc(OCC4CC4)nc3)C2)no1 (stereo not drawn) | 97.67% |
| O=C(NCCNC(=O)c1ccc(Br)cc1)c1ccc(O)cc1 | 3.17% |
| CC(Cn1ccnc1)NC(=O)N(C)Cc1ccco1 (stereo not drawn) | 7.542% |
| COc1ccccc1C(=O)Nc1ccc([C@@H](O)[C@H]2COCC(=O)N2)cc1 | -5.781% |
| Cc1cc(C)n(C2CCCN(C(=O)c3ccc(NC4CC4)nc3)C2)n1 (stereo not drawn) | -9.75% |
| O=C(c1cnccn1)N1CCCC(c2cccc(-n3ccnc3)n2)C1 (stereo not drawn) | 132.1% |
| COC(CNC(=O)c1ccoc1)c1cccc(Cl)c1 (stereo not drawn) | -9.296% |
| CNC(=O)CC1COCCN1C(=O)C1(c2ccc(Cl)cc2)CCC1 (stereo not drawn) | -7.784% |
| CCc1nc(C2CCCN(C(=O)c3ccc4c(c3)nnn4C)C2)no1 (stereo not drawn) | 5.742% |
| N#Cc1ccnc(N2CCN(CC(O)c3ccccc3Cl)CC2)c1 (stereo not drawn) | -8.703% |
| Cc1nc(COC[C@@H]2CC[C@H]3[C@H](CCN3C(=O)C3CC3)O2)cs1 | -1.141% |
| CCOC1CCN(C(=O)NCCN(C)C(=O)OC(C)(C)C)CC1 | 7.411% |
| CN(Cc1ccc(N(C)C)cc1)C(=O)NCc1nnc2n1CCC2 | 115.6% |
| COc1cccc(CN2CCc3nc(C(N)=O)sc3CC2)c1.O=C(O)C(F)(F)F | 8.884% |
| Cc1noc(C)c1CCC(=O)N1CCOCC1CCc1cnccn1 (stereo not drawn) | 115.4% |
| Cc1cccc(C(=O)N2CCN(CCOC(C)C)CC2)n1 | 2.598% |
| CC(C)OCc1ncn2c1CN(CC1CC1)CCC2.O=C(O)C(F)(F)F | 10.37% |
| CCOCCCNC(=O)CCSCc1csc(C)n1 | 4.852% |
| COc1c(CNCc2cccc(Cn3cccn3)c2)c(C)nn1C | 134.9% |
| N#CCCCN1CCCC1Cc1ccccc1 (stereo not drawn) | -5.887% |
| O=C(Nc1cccc(N2CCN(CC3CC3)CC2)c1)N1CCCC1 | 0.3876% |

| SMILES | Percent Effect |
| --- | --- |
| O=C(C1CC1)N1CCN(c2ccc(-n3cncn3)nn2)CC1 | 7.785% |
| CCS(=O)(=O)N(C)c1ccc(C(=O)N2CCCC(C)C2)cc1 (stereo not drawn) | -1.245% |
| Cc1nc(C)c(C(=O)N2CCCC(n3ccnc3C)C2)s1 (stereo not drawn) | 110.6% |
| COCC(=O)N1CCC(c2nc3ccc(N4CCOCC4)cn3n2)CC1 | -4.439% |
| CN1CCN(C(=O)[C@H]2C[C@@H]3CN(c4ncc(F)cn4)C[C@@H]3N2C)CC1.O=C(O)C(F)(F)F.O=C(O)C(F)(F)F.O=C(O)C(F)(F)F | 6.01% |
| CC(C)c1cc(NCC2(Cn3cccn3)CC2)n2nccc2n1 | -2.27% |
| CCOCCCNC(=O)c1nn(CC)cc1Cl | 13.91% |
| O=C(O)C(F)(F)F.O=S(=O)(C1CC1)N1C[C@@H]2CN(Cc3ccoc3)CCO[C@@H]2C1 | 10.49% |
| CS(=O)(=O)N1CCN(c2ccnc(N3CCCC3)n2)CC1 | -2.838% |
| OC(CN(Cc1ccccc1)Cc1cscn1)c1ccco1 (stereo not drawn) | 18.92% |
| CC(c1cccnc1)N1CCN(CCCC#N)CC1 (stereo not drawn) | -7.077% |
| O=C(C1CCC1)N1CCC2(COCc3cnc(-c4cccnc4)nc32)C1 (stereo not drawn) | -1.349% |
| O=C(COCC1CCCO1)N(Cc1cccnc1)c1ccc(F)cc1 (stereo not drawn) | 100.3% |
| CCN(Cc1ccc(OC)c(F)c1)Cc1nc2c(cnn2C)c(=O)[nH]1 | 142.5% |
| CC(C)(C)c1ncc(C(=O)NCCNC(=O)c2ccc(O)cc2)s1 | 102.8% |
| Cn1c(Cn2ncc(N3CCCCC3)cc2=O)nc2ccccc21 | 93.17% |
| O=C1CO[C@H]2CN(Cc3ccc(C(F)(F)F)cc3)C[C@H]2N1 | -16.85% |
| COCCc1noc(CN2CCc3nn(C(C)C)c(=O)cc3C2)n1 | 0.5745% |
| COCc1nc2cc(NCc3ccc(C)o3)ccc2o1 | -0.6949% |
| COCCOc1ccc(NC(=O)N(CCO)C2CC2)cn1 | -3.493% |
| Cc1nc(O)c2nnn(C[C@H]3CCCN3C(=O)C(C)(C)C)c2n1 | 2.685% |
| CC(NC(=O)c1cccc(CN2CCN(C)CC2)c1)c1ccccn1 (stereo not drawn) | -0.367% |
| CSCCC(Nc1nc(C)cc(C)n1)C(=O)NC1CCCC1 (stereo not drawn) | 67.42% |

| SMILES | Percent Effect |
| --- | --- |
| CCNc1cc2c(nn1)CCN(C(=O)c1ccc(NC3CC3)nc1)C2 | 18.68% |
| COc1ccc(CN2CCC3(CCCNC3)C2)cc1Cn1cccn1 (stereo not drawn) | -22.52% |
| Cc1ccc(C(=O)N2CCc3ncnc(C)c3CC2)cn1 | -9.03% |
| CCN1CC2(CCC1=O)CCN(Cc1cccc(C#N)c1)CC2 | -7.959% |
| CN(C)C(=O)C1CCCN1CCCNC(=O)c1ccccc1F (stereo not drawn) | 12.21% |
| COc1cccc(OC2CN(C(=O)c3cc(CC(C)C)nn3C)C2)c1 | -45.28% |
| O=C(CNC(=O)c1ccoc1)NC(c1ccc(F)cc1)C(F)(F)F (stereo not drawn) | 0.03163% |
| Cc1ccnc(C2CN(Cc3ccc(-c4ccccc4C(=O)O)o3)C2)n1 | 103.2% |
| Cc1nc(C)n(C2CCCN(C(=O)c3nc(C)n4ccccc34)C2)n1 (stereo not drawn) | -12.32% |
| CC(=O)N1CCC(n2nccc2-c2cnc(N)nc2)CC1 | 106.3% |
| CN(C)C(=O)CN1CCC2(COCc3cnc(-c4cccnc4)nc32)C1.O=C(O)C(F)(F)F.O=C(O)C(F)(F)F (stereo not drawn) | 108.5% |
| Cc1ccc(CN2CCC3(CCCN(S(C)(=O)=O)C3)C2)o1 (stereo not drawn) | -14.58% |
| Cc1nnc(CN(C)CCCOc2cccc(Cl)c2)o1 | -9.851% |
| CS(=O)(=O)N1Cc2ccccc2CC2(CCN(Cc3ccccn3)C2)C1 (stereo not drawn) | 113.9% |
| N[C@@H](Cc1c[nH]cn1)C(=O)N1CCC(Oc2ccc(F)cc2)CC1 | 142.9% |
| Cn1nc(Cn2cccc2)c2c1CN(Cc1ccoc1)C2.O=C(O)C(F)(F)F | -1.566% |
| Cc1[nH]nc(CCC(=O)NCC2COc3ccccc3C2)c1C (stereo not drawn) | -76.22% |
| CN(C)C(=O)CO[C@H]1CN(Cc2cccc(C#N)c2)[C@@H]2COC[C@H]12.O=C(O)C(F)(F)F | -2.281% |
| COc1cc2c(cc1-c1nc3c(cnn3C(C)C(C)C)[nH]1)OCO2 (stereo not drawn) | -3.309% |
| COc1cc(CNC2CCc3nc(C)nn3C2)cc2c1OCCO2 (stereo not drawn) | 2.484% |
| O=C(CCc1nccs1)N1CCCC(N2CCNC2=O)C1 (stereo not drawn) | -19.11% |
| O=C(COc1ccc(F)cc1)N1CCO[C@H]2[C@@H](OCC3CC3)CC[C@@H]21 | 107% |

— ChEMBL document CHEMBL3988442, “University of Dundee, Small-Polar-MMV Screening Library” (2021)
